Data from paper PMC12136788.
Residue numbers refer to the chain shown, from its start. Whole data set: some 5,800 sequences, median “enrichment r” near 0.68, cut for the highest 2% near 11. This is one part of a sample in which the highest values are shown more often than they occur.

T1: UNK ZnF1-6 (called full-length) (human, UniProt Q9C0B0 30-357)
T1 sequence: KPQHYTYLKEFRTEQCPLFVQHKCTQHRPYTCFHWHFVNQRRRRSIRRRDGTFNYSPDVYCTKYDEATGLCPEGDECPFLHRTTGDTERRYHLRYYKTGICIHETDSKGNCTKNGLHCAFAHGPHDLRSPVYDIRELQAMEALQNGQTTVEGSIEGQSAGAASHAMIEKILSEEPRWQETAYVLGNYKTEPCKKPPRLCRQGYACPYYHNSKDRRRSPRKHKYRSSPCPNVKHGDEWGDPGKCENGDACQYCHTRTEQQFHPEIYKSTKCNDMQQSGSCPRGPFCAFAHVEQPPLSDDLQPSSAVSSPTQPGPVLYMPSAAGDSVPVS

B1: ENSG00000099904:stop:overlap|stop_codon|ENSG00000099904|stop_codon|NA|stop_codon (ssRNA)
RNA: GGGAGUUCUACAGUCCGACGAUCGGGCCAUGUGCCGCCUGCACUUGGCUGCCUCCAGUCUUUUCCCCAGCCUCUCGGGGCCCUAGCAGGAUGACAAGUAGGCGGCUCUGGGGCCCAGGACAGCCCAGCUGGGGACCCAGGAGGCAACAGAGGAUUGAGCAUCA
B2: chr2:216675367:216675485:-|3pUTR|ENSG00000115461|msi1|FALSE|unique (ssRNA)
RNA: GGGAGUUCUACAGUCCGACGAUCGCCAGGCAGAGGCCAGCCCUCCGUGGUGCACACAGCACGCGCCUCAGUCCAUCCCAUUUUAGUCUUUAAACCCUCAGGAAGUCACAGUCUCCGGACACCACACCACAUGAGCCCAACAGGCAACAGAGGAUUGAGCAUCA
B3: chr15:63775065:63775180:-|CDS|ENSG00000103657|unk|FALSE|unique (ssRNA)
RNA: GGGAGUUCUACAGUCCGACGAUCUGGUUCAGCAGAUGUCCAUUCUGUUAGUGAACGCCCCCGGUCAAGCACUGAUGCACUUAUAGAAAUGGGUGUUCGAACUGGUCUAAGUUUAUUAUUUGCGCUUCUAAGACAAAGUUGGAUCAACAGAGGAUUGAGCAUCA
B4: chr14:77132432:77132533:-|3pUTR|ENSG00000177108|unk|total|mutant (ssRNA)
RNA: GGGAGUUCUACAGUCCGACGAUCUGUGAUUGCUGGACCCAGAGGCAAGAUCUGCAGAGAUGCCUGUGAGAUAUUUGCUUUCCCCGAGGGGAGUGUGGGCAUGGGAGGGGUCUGAAAAUCAGGACCCAACCCAGCCACUGAAGACAACAGAGGAUUGAGCAUCA
B5: chr7:7234405:7234460:+|CDS|ENSG00000106392|msi1_unk|FALSE|overlapping (ssRNA)
RNA: GGGAGUUCUACAGUCCGACGAUCAAUUUUUUAACCUUCCUCUGUGGAUCAGCAAUAGGAUUUCUUUUAUGUUCUCAGCUAUUUAGUAUUUUGUUGGGAGAAAAGGUUGACACCCAGCCUAAUGUUCUUCAUAAUGAUCCUCAUCAACAGAGGAUUGAGCAUCA
B6: chr6:15520333:15520434:+|3pUTR|ENSG00000008083|unk|FALSE|unique (ssRNA)
RNA: GGGAGUUCUACAGUCCGACGAUCCUUGCUGUAGGAUUCAAGCUGUCUUUGCACUAGCUCUAAAGAAGAUUUUCUUCUGGUUUUAGAGAACUAAUUUUGUUUUAGCAUUAAACUGUUGAACUUUUUUUUGUACUUAGAAAACCUCAACAGAGGAUUGAGCAUCA
B7: ENSG00000137168:stop:overlap|stop_codon|ENSG00000137168|stop_codon|NA|stop_codon (ssRNA)
RNA: GGGAGUUCUACAGUCCGACGAUCCAAACUCCCAGGACCGCCCUGUGGACGACGUGAAGAUCAUUAAGGCAUACCCUUCUGGGUAGACUUGCUACCCUCUUGAGCAGCUCUUCUGAGAUGGCCCCAGUGAACCAGCUUCUAGAUCAACAGAGGAUUGAGCAUCA
B8: ENSG00000070961:be:win_6151|3pUTR|ENSG00000070961|bound_else_gene|NA|bound_elsewhere_windowed (ssRNA)
RNA: GGGAGUUCUACAGUCCGACGAUCCAAUCACUUUUUCUCUUUUAUCCUCUAACCAAAAAAUUGUUUAAUUUUGCAUCCCAAAUGUUUUUAAUCUUUGUAUAUUUUUUAAAAAUCCUUUUCUCCUCAUCAUUGCCUUUUUUGUGGCAACAGAGGAUUGAGCAUCA
B9: chr6:43186014:43186115:+|CDS|ENSG00000112659|msi1|total|mutant (ssRNA)
RNA: GGGAGUUCUACAGUCCGACGAUCCUGCUUUUCUCCUUGGUGAAGCGCUACCUUUGUGUCACGUCCCUCCUGGAUCAGCUGAACCGCAGUCCAGAGCUGGGAGCUGGAGACCAAAGCUCCCCAUGUGCCACAAGAGAGAAAAGCCAACAGAGGAUUGAGCAUCA
B10: chr2:74214837:74214938:+|3pUTR|ENSG00000065911|msi1_unk|total|mutant (ssRNA)
RNA: GGGAGUUCUACAGUCCGACGAUCCUGUCCUUUUGAGGCUCCGUCAGUUUAUUGGGAAAAUGUUCCGGAUUAUUCCUUGCUAUCCGUACUCAUUUUAUGUAUGUUACCCUUCAGUAAGUUCUCCCCAUUUCCGUUUUCCCGGACCAACAGAGGAUUGAGCAUCA
B11: chr3:25596636:25596694:+|3pUTR|ENSG00000077092|msi1_unk|FALSE|overlapping (ssRNA)
RNA: GGGAGUUCUACAGUCCGACGAUCUCCCCAGUACCUUCAGUUCCAGGAUUUAAAAUGCAAGAAAAAACAUUUUUACUGCUGCUUAGUUUUUGGACUGAAAAGAUAUUAAAACUCAAGAAGGACCAAGAAGUUUUCAUAUGUAUCCAACAGAGGAUUGAGCAUCA
B12: chr8:22006364:22006465:+|3pUTR|ENSG00000130227|msi1|FALSE|unique (ssRNA)
RNA: GGGAGUUCUACAGUCCGACGAUCUGUUGCUGCUAGUUGUACACAUCUCUAGUUCAGCUCUUGCCCACGGGACACUCAUCAAUUAGGUUUUAUUUUUAUUUCUUUCCUCUACCCCCAGAAACAAGCCUGUUAAUUUUUUUUCCUCAACAGAGGAUUGAGCAUCA
B13: chr13:51761002:51761103:+|3pUTR|ENSG00000139668|unk|FALSE|unique (ssRNA)
RNA: GGGAGUUCUACAGUCCGACGAUCACGGCAAGAUUGUAAUCCUGCUGUAUUCCUCGCCCUCUGUAUUCUAUCCCUUUAAAAACUAGAUAUUUAAACAUUUUAUCCUAAUGUGUUUCAUCAGAACACUUUGCACACUUUCUUACUCAACAGAGGAUUGAGCAUCA
B14: ENSG00000147536:stop:overlap|stop_codon|ENSG00000147536|stop_codon|NA|stop_codon (ssRNA)
RNA: GGGAGUUCUACAGUCCGACGAUCUCCGCUACGUCCUCAGCAGCUACUUGCGGUGUCGCCUCAUGAAGUUCCCAAACCAGAUCUAGAUUCUUACGUGUUUCUGAGAGUGAGAGAACGACAAGAAAACAUACUGGUAGAACCAGACAACAGAGGAUUGAGCAUCA
B15: chr8:22006364:22006465:+|3pUTR|ENSG00000130227|msi1|total|mutant (ssRNA)
RNA: B12 RNA with U33C, A34C, U49C, A50C, U83C, A84C
B16: chr2:74214837:74214938:+|3pUTR|ENSG00000065911|msi1_unk|FALSE|overlapping (ssRNA)
RNA: B10 RNA with C40U, C41A, C64U, C65A, C83U, C84A, C130U, C131A, C138U, C139A

target: T1, UNK ZnF1-6 (called full-length); test: nsRBNS (natural sequence RNA bind-n-seq); RBNS binding buffer (assumed for nsRBNS): 25 mM Tris pH 7.5, 150 mM KCl, 3 mM MgCl2, 0.01% Triton X-100, 500 ug/ml BSA, 20 U/ml SUPERase-In, 4 C; UNK is unkempt and MSI1 is Musashi-1; names of the RNAs are library labels; protein concentration not given here; high values mean tight binding

Binder	binding signal [enrichment R]
B1	1.2
B2	2.44
B3	0.696
B4	0.528
B5	2.12
B6	3.46
B7	0.7
B8	4.78
B9	0.544
B10	0.338
B11	0.303
B12	41.4
B13	28.5
B14	33.9
B15	2.95
B16	12.4
